The values below come from PubChem BioAssay (NCI).

Among the test systems are NCI-H23 lung; NCI-H226 lung; NCI-H322M lung; HOP-62 NSCLC; NCI-H460 lung; HOP-92 NSCLC; A549/ATCC NSCLC; 786-0 renal; COLO 205 colon; DU-145 prostate; K-562 leukemia; MALME-3M melanoma; MDA-MB-231 breast; RXF 393 renal; SF-268 CNS; SF-295 CNS; SF-539 CNS; UACC-257 melanoma; M14 melanoma.
Holding throughout (test): NCI-60 one-dose screen, 48 h (100 = growth as untreated, 0 = no growth, -100 = all killed)
Common to all, as to details: 10 µM unless noted

About 83,000 compounds went through this panel and 20% of them were active in at least one assay; those are over-represented in the sample as a whole.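 Activity criterion: percent growth below 10, measured after cells in 96-well plates were exposed to a single compound concentration for 48 hours.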 Values without a mark were called inactive. Calls of active or inactive are those of the source.

`Clc1ccc(C2=NN(c3ccc(Cl)cc3)C(c3cccc(Nc4ccnc5cc(Cl)ccc45)c3)C2)cc1` (configuration not stated): the growth in the test on NCI-H23 lung was 85.2%; in the test on NCI-H226 lung, 88%; with NCI-H322M lung it was 87.7%; in the test with HOP-62 NSCLC, 69.4%; in the test with NCI-H460 lung, 93.1%; in the test with HOP-92 NSCLC, 88%. In addition, the growth in the test with A549/ATCC NSCLC is 70.9%; in the test with 786-0 renal, 85.3%; in the test with COLO 205 colon, 72.8%; with DU-145 prostate, 96.2%; in the test on K-562 leukemia it was 75.1%; with MALME-3M melanoma, 87.1%. The growth in the test with MDA-MB-231 breast was 84.5%; with RXF 393 renal it was 82.5%; in the test on SF-268 CNS, 84.3%; in the test on SF-295 CNS, 88.6%; in the test on SF-539 CNS, 96.5%; with UACC-257 melanoma it was 76.8%. Further, in the test on M14 melanoma, the growth was 84.8%.
Regarding `O=C(CSc1nnc(-c2cc(-c3ccccc3)nc3ccccc23)o1)c1ccc(Br)cc1`, the growth is 106% with NCI-H23 lung; 104% in the test on NCI-H226 lung; 103% in the test on NCI-H322M lung; 101% in the test on HOP-62 NSCLC; 106% in the test on NCI-H460 lung; 114% with HOP-92 NSCLC. Also, the growth in the test on A549/ATCC NSCLC was 105%; in the test on 786-0 renal, 104%; in the test with COLO 205 colon, 119%; in the test with DU-145 prostate it was 106%; in the test on K-562 leukemia, 91%; with MALME-3M melanoma, 97.3%. In addition, the growth in the test with MDA-MB-231 breast is 95.4%; with RXF 393 renal, 108%; in the test on SF-268 CNS it was 93.8%; in the test with SF-295 CNS it was 107%; in the test with SF-539 CNS, 99.6%; with UACC-257 melanoma, 111%. Further, the growth in the test with M14 melanoma is 101%.
For `NC(=N\N=C/Cc1ccccc1)/C(N)=N\N=C\Cc1ccccc1`, the growth with NCI-H23 lung is 104%; with NCI-H226 lung, 104%; with NCI-H322M lung, 117%; with HOP-62 NSCLC, 113%; with NCI-H460 lung, 112%; with HOP-92 NSCLC, 109%. For the same compound, the growth was 101% in the test on A549/ATCC NSCLC; 112% with 786-0 renal; 117% with COLO 205 colon; 101% with DU-145 prostate; 103% in the test on K-562 leukemia; 144% in the test on MALME-3M melanoma. In addition, the growth was 97.7% in the test with MDA-MB-231 breast; 121% with RXF 393 renal; 94% with SF-268 CNS; 108% in the test with SF-295 CNS; 93% with SF-539 CNS; 101% in the test on UACC-257 melanoma. Also, the growth with M14 melanoma was 105%.
As for `Cc1cc2c(cc1C)[n+](Cc1ccc3ccccc3c1)cn2Cc1ccc2ccccc2c1`, the growth was -71.8% (active) in the test with NCI-H23 lung; -25.5% (active) with NCI-H226 lung; -8.28% (active) in the test with NCI-H322M lung; -73% (active) in the test with HOP-62 NSCLC; -76.8% (active) in the test on NCI-H460 lung; -80.8% (active) in the test with HOP-92 NSCLC. Moreover, the growth with A549/ATCC NSCLC is -71.3% (active); with 786-0 renal, -88.9% (active); in the test with COLO 205 colon it was -67.8% (active); in the test with DU-145 prostate it was -89.5% (active); with K-562 leukemia, -57.3% (active); with MALME-3M melanoma, -78.7% (active). Further, the growth is -75.7% (active) in the test with MDA-MB-231 breast; -87% (active) in the test on RXF 393 renal; -81.2% (active) in the test on SF-268 CNS; -80.9% (active) with SF-295 CNS; -93.2% (active) with SF-539 CNS; -55.6% (active) with UACC-257 melanoma. Also, the growth in the test with M14 melanoma is -78.8% (active).
Consider `C=C1CC[C@@H]2[C@](C)(COC(C)=O)[C@H](OC(C)=O)CC[C@@]2(C)[C@@H]1CC(NCc1ccccc1)C1=CCOC1=O` (some centres not stated), for which the growth in the test with NCI-H23 lung is 57.4%; in the test with NCI-H226 lung it was 11.4%; in the test on NCI-H322M lung, 77%; in the test with HOP-62 NSCLC, 89%; in the test with NCI-H460 lung, 48.4%; in the test with HOP-92 NSCLC it was 41.7%. The growth in the test with A549/ATCC NSCLC is 49.2%; with 786-0 renal, 71.4%; with COLO 205 colon, 45.6%; in the test with DU-145 prostate, 67.2%; with K-562 leukemia, 24.7%; in the test on MALME-3M melanoma, 77.1%. For the same compound, the growth with MDA-MB-231 breast was 64.7%; in the test on RXF 393 renal it was 74.3%; in the test with SF-268 CNS it was 62.1%; in the test with SF-295 CNS, 63.9%; in the test on SF-539 CNS it was 79.5%; in the test on UACC-257 melanoma it was 32.8%. In addition, the growth with M14 melanoma was 42.1%.
In the case of `O=C(CSc1ncc(-c2ccccc2)n1-c1ccccc1)Nc1ccc(-c2nc3ccccc3s2)cc1`, the growth in the test on NCI-H23 lung is 62.6%; in the test with NCI-H226 lung it was 103%; in the test on NCI-H322M lung it was 90.1%; with HOP-62 NSCLC it was 73.1%; in the test with NCI-H460 lung, 36.3%; in the test with HOP-92 NSCLC, 95.6%. Besides, the growth in the test on A549/ATCC NSCLC was 20.3%; with 786-0 renal it was 69.8%; with COLO 205 colon, 103%; in the test on DU-145 prostate, 68.4%; in the test with K-562 leukemia, 70.7%; in the test with MALME-3M melanoma, 17%. The growth in the test with MDA-MB-231 breast was 95.4%; with RXF 393 renal, 93.2%; in the test on SF-268 CNS it was 54.3%; in the test on SF-295 CNS, 96.4%; in the test on SF-539 CNS, 59.8%; in the test with UACC-257 melanoma it was 48.8%. The growth with M14 melanoma is 72.8%.
In the case of `Cc1ccc(C(=O)Cc2ccccc2)c(O)c1`, the growth with NCI-H23 lung is 101%; with NCI-H226 lung it was 102%; with NCI-H322M lung, 77.6%; in the test with HOP-62 NSCLC it was 104%; with NCI-H460 lung, 111%; in the test on HOP-92 NSCLC, 87.3%. In addition, the growth in the test on A549/ATCC NSCLC is 102%; with 786-0 renal, 112%; in the test with COLO 205 colon, 109%; in the test with DU-145 prostate, 101%; in the test with K-562 leukemia, 98.8%; with MALME-3M melanoma, 115%. Moreover, the growth was 103% in the test with MDA-MB-231 breast; 115% with RXF 393 renal; 97.6% in the test with SF-268 CNS; 107% in the test with SF-295 CNS; 102% in the test on SF-539 CNS; 108% with UACC-257 melanoma. The growth in the test on M14 melanoma is 110%.
Consider `O=C1NC(=S)S/C1=C\c1cc(Br)ccc1O`, for which the growth in the test with NCI-H23 lung was 84.7%; in the test with NCI-H226 lung, 91.4%; in the test on NCI-H322M lung, 92.3%; with HOP-62 NSCLC, 81.6%; with NCI-H460 lung it was 102%; in the test with HOP-92 NSCLC, 75.7%. Further, the growth in the test with A549/ATCC NSCLC is 107%; in the test on 786-0 renal, 109%; in the test on COLO 205 colon, 95%; with DU-145 prostate, 105%; with K-562 leukemia, 112%; with MALME-3M melanoma, 71.8%. For the same compound, the growth is 96.7% in the test on MDA-MB-231 breast; 115% in the test with RXF 393 renal; 90.1% with SF-268 CNS; 111% in the test with SF-295 CNS; 93.1% in the test on SF-539 CNS; 105% with UACC-257 melanoma. Moreover, in the test on M14 melanoma, the growth was 88.5%.
